AID504770 – E. coli YBA685 growth inhibition, screen for V. cholerae RctB inhibitors; 130,000 compounds, 0.27% hits; AID 504770; z-score (concentration not given with the values); E. coli YBA685 rctB-dependent plasmid, OD600 growth, 3 h; active compounds read low; in the data active = z-score below about -2, passing the limit was not always enough
Ba CapD inh – CapD enzyme inhibition. purified CapD enzyme, fluorescence intensity read-out; active compounds read low. z-score (test concentration not listed). 140,000 compounds, 0.23% hits. AID 492967; in the data active = z-score mostly below about -2.9, no sharp cut-off; inactive = mostly above about -1.9
The depositor's hits bear a star; nt = not tested or not shown; ! = a repeat was not active. In the library only some 0.36% were active in any assay of this set; here they are far more common.

SMILES	AID504770	Ba CapD inh
O=C1OC(/C(=C\Nc2cccc(C(F)(F)F)c2)[N+](=O)[O-])c2ccccc21 (stereo not given)	nt	-0.705
O=C1NC(=S)NC(=O)C1=C/C=C/c1ccco1	0.8	-11*
COc1ccc(C2NC(=O)NC(C)=C2C(=O)OCC2CCCO2)cc1OCc1ccccc1 (stereo not given)	nt	-0.08
COC(=O)C(=C/C=C/c1ccccc1)C(=O)OC	-0.15	-4.48*
O=C(O)COc1ccccc1/C=C1/SC(=S)N(NC(=O)c2ccco2)C1=O	-0.35	nt
N#CC(C#N)=C(N)/C(C#N)=C/c1c[nH]c2ccccc12	0.85	-3.04*
O=C(O)c1cc2ccccc2[nH]1	0.45	nt
Cc1ccc(C)n1-c1sccc1C(=O)O	-0.6	-11.4*
O=C(NC1CCCCCC1)[C@@H]1CCCN1S(=O)(=O)c1ccc2c(c1)OCCO2	-0.35	nt
Cc1noc(C)c1S(=O)(=O)N1CCCN(C/C(O)=C(\C#N)c2nc3ccccc3[nH]2)CC1	0	nt
Cc1nc(C(=O)O)nn1-c1cccc(C(F)(F)F)c1	-1.6	nt
Cc1c(C#N)c(O)n(CCO)c(=O)c1N=Nc1cccc(C(=O)O)c1	1.1	-8.28*
CC(C)(C)Cc1cc(N)on1	-2.05*	nt
O=C(Cn1cnc2c(nc3n2CCCCC3)c1=O)NC1CCCCCC1	-2.1*	0.86
O=C(NOC(=O)c1cccs1)c1ccccc1	-2.6*	0.83
NNc1nc(Nc2cccc([N+](=O)[O-])c2)nc(N2CCCCC2)n1	nt	-0.505
O=C(COc1ccc2ccc(=O)oc2c1)NC(=O)Nc1ccc2c(c1)OCCO2	0.65	nt
O=S1(=O)CCC(N2CCSC2=Nc2ccc(Cl)cc2)C1 (stereo not given)	-0.05	nt
COc1ccc(CCNC(=O)CSc2nc3ccccc3c(=O)n2CCC(=O)NC2CCCCC2)cc1OC	nt	-1.92
CO/N=C(/C(=O)N[C@@H]1C(=O)N2C(C(=O)O)=C(COC(C)=O)CS[C@H]12)c1csc(N)n1	-3.15*	0.24
O=C(CCC1CCCCC1)Nc1c[nH]c(=O)[nH]c1=O	-2.15*	nt
CC(C)Cn1cc(NC(=O)NCc2ccccn2)c2ccccc2c1=O	-0.1	26
CCCCOC(=O)Oc1cc2oc(=O)sc2cc1Br	-0.05	-0.205
O=C(CN1CCc2ccccc2C1)N1N=C(c2ccc(Cl)cc2)CC1c1ccco1 (stereo not given)	1.3	nt
Cc1ccc(S(=O)(=O)N2CCCCC2C(=O)NC(C)c2ccc3c(c2)OCCO3)cc1 (stereo not given)	-2.1*	nt
SMILES	AID504770	Ba CapD inh
O=[N+]([O-])c1ccccc1N1CCCCC1	nt	-0.3
Cc1nc(C2CC2)[nH]c(=O)c1Cl	0.1	0.535
CCOC(=O)C1=C(C)Nc2c(C#N)c(N3CCOCC3)nn2C1c1ccc(OC)cc1 (stereo not given)	1.15	nt
COC(=O)/C=C/S(=O)(=O)c1ccc(Br)cc1	-2.75*	-0.2
CCOC(=O)N1CCC(N2C(=O)c3ccccc3C2O)CC1 (stereo not given)	-0.75	0.265
CCOC(=O)c1c(C)oc2nc(COC(=O)c3cc(-c4ccc(Cl)cc4)nc4ccccc34)nc(N)c12	-4.65*	nt
CC(=O)c1cnc2cc(C)nn2c1C	nt	0.06
C=CC1=C(C(=O)O)N2C(=O)[C@@H](NC(=O)/C(=N\O)c3csc(N)n3)[C@H]2SC1 (stereo in doubt)	-5.05*	nt
CCNS(=O)(=O)c1ccc(NC(=O)C2CC(=O)N(c3ccc(C)cc3)C2)cc1 (stereo not given)	0.15	nt
COc1ccc2c(c1)CCc1c(C(=O)N3CCCCC3)noc1-2	-0.55	0.23
CC1COc2c(N3CCN(C)CC3)c(F)cc3c(=O)c(C(=O)OCc4ccccn4)cn1c23 (stereo not given)	-4.55*	nt
COc1ccc([N+](=O)[O-])cc1NC(=O)c1sc2ncn(CC(=O)Nc3ccc(C)c(Cl)c3)c(=O)c2c1C	nt	0.325
O=C(c1cccs1)c1no[n+]([O-])c1C(=O)c1cccs1	-6.55*	-3.48
Cc1cc(C)c(S(=O)(=O)N2CCCCC2)cc1C	-0.1	-0.13
COc1ccc(C2=NN3C(C2)c2ccccc2OC32C(=O)Nc3ccccc32)cc1 (stereo not given)	-0.45	-0.14
CC1CC(C)CN(C(=O)c2ccco2)C1 (stereo not given)	-0.15	0.11
Cc1ccc(C)n1-c1ccc(CC(=O)O)cc1	-1.7	-3.24
Cc1ccc(NC(=O)CSc2cc(=O)n(C)c3ccccc23)nc1	1.6	0.04
CCCCn1c(=O)[nH]c(=O)c2c1nc(-c1cccs1)c(=O)n2C	-0.1	nt
COc1cc(OC)nc(CSc2ncc(C(=O)N3CCN(c4nc(C)cc(C)n4)CC3)n2C)n1	nt	-0.56
CC(CCCC(C)(C)O)CC1OCC(C)O1 (stereo not given)	0.85	-0.07
COc1ccc(-c2[nH]ncc2CN2CCC(O)(c3ccc(Cl)cc3)CC2)cc1	-0.55	-0.2
CCOc1ccc(NC(=O)c2cn(CC(C)C)c(=O)c3c2c2ccccc2n3C)cc1	-2.85*	-0.095
COc1cccc(OCC(=O)Nc2cccc(C(=O)O)c2C)c1	-0.15	0.505
CCOCCCNC1CC(C)CC(C)(C)C1 (stereo not given)	-2.2*	nt
SMILES	AID504770	Ba CapD inh
O=C1/C(=N\n2cnc3c(cnn3-c3ccccc3)c2=O)c2ccccc2N1CO	1.4	nt
Cc1ccc(-c2cc(C(N)=O)on2)cc1	-1.3	-5.67*
Cn1cc(NC(=O)NCc2ccccn2)c2ccccc2c1=O	-2.05*	19.5
O=S(=O)(c1ccc(F)c(F)c1)N(c1ccc2c(c1)OCO2)S(=O)(=O)c1ccc(F)c(F)c1	0.85	nt
COc1ccc2c(c1)CCc1c(C(=O)N3C(C)CCCC3C)noc1-2 (stereo not given)	-3.05*	0.525
CC(N)CCCC(C)(C)O (stereo not given)	0	-4.07*!
CC1COc2c(N3CCN(C)CC3)c(F)cc3c(=O)c(C(=O)N4CCN(c5ncccn5)CC4)cn1c23 (stereo not given)	0	nt
O=c1[nH]c(CSc2nnc(Cc3cccs3)n2C2CCCCC2)nc2ccsc12	-0.2	nt
COc1ccc(-n2c(-c3ccco3)nc3c(cnn3-c3ccc(C)c(C)c3)c2=O)cc1Cl	0.5	0.33
O=CC12c3ccccc3C(c3ccccc31)C1C(=O)N(c3cccc4ccccc34)C(=O)C12 (stereo not given)	nt	-0.24
CC(=S)/C=C1\Sc2ccccc2N1C	-0.7	-5.29*
O=C(Sc1ccccc1)c1ccno1	-0.9	-3.44
CCn1cc(C(=O)O)c(=O)c2cnc(N3CCN(C(=S)NCc4ccccc4)CC3)nc21	-3.35*	1.06
CN1/C(=C/C#N)Sc2ccccc21	-0.35	nt
CC1CC(NC2=NCCS2)CC(C)(C)C1 (stereo not given)	1.25	-0.805
O=C(/C=C/c1ccc(-c2cccs2)s1)Oc1ccc(Cl)cc1	2.6	0.06
CCN(CC)CCCC(C)NS(=O)(=O)c1ccc(Cl)cc1Cl (stereo not given)	nt	0.52
Cc1cccc(-n2nc3c(c2NC(=O)c2ccc(S(=O)(=O)N(C)C)cc2)CS(=O)(=O)C3)c1C	nt	0.18
COc1ccc([N+](=O)[O-])cc1C1=N/C(=C/c2cc(OC)c(OC)c(OC)c2)C(=O)O1	nt	0.02
CN(C)/C=C1\Cc2ccccc2C1=O	nt	6.44
Nc1ccc2c(c1)CCC2=O	0	nt
Cc1cccc(NC(=O)C2CCCCC2)c1C(=O)O	0	-2.02*
C=CCn1c2ccccc2c2nnc(SCC(=O)NC3=NN=C(c4ccccc4)CS3)nc21	1.6	-1.64
Cc1cc(C(=O)OCc2nc(N)nc(N)n2)c2ccccc2n1	0.5	nt
Cc1nn(CC(=O)NCc2ccc3c(c2)OCO3)c(=O)c2c1sc1ccccc12	-0.4	0.405
O=C(O)CCCc1nc(-c2ccc(Cl)cc2)no1	nt	-0.18
Cc1ccc(C(=O)N2CCN(c3ncnc4c3cnn4-c3ccccc3)CC2)cc1	-4.2*	nt
N#CC1=C(N)Oc2ccc(Cl)cc2C1C(C#N)C#N (stereo not given)	nt	1.89
Cc1ccc2[nH]cc(CCNC(=O)CN3CCCn4nc(C)cc43)c2c1	-0.4	0.375

Assay outcomes deposited in PubChem by ICCB-Longwood Screening Facility, Harvard Medical School.
